Most compounds without a hit are left out; they make up all but 2.3% or so of the library.
Rtt109 Vps75: C. albicans Rtt109 histone acetyltransferase inhibition; Q5AAJ8; purified Rtt109/Vps75, ThioGlo CoA-SH fluorescence, 4 h; inhibition, % at 34.9 µM; 330,000 compounds, 0.16% hits;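 active = inhibition of at least 50% in every replicate; inconclusive = best replicate reaches 50% inhibition but some replicates fall short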
ERp5 inh: inhibitors of human ERp5. inhibition, % at 9.99 µM. Q15084. 350,000 compounds, 0.05% hits. ERp5 insulin aggregation, absorbance 650 nm, 90 min;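 active = mean replicate inhibition above about 25%, with every replicate also reaching it, limit read from the data, passing the limit was not always enough; inconclusive = only one of those two criteria met; inactive = neither criterion met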
Target sequence (Q15084 whole entry, looked up): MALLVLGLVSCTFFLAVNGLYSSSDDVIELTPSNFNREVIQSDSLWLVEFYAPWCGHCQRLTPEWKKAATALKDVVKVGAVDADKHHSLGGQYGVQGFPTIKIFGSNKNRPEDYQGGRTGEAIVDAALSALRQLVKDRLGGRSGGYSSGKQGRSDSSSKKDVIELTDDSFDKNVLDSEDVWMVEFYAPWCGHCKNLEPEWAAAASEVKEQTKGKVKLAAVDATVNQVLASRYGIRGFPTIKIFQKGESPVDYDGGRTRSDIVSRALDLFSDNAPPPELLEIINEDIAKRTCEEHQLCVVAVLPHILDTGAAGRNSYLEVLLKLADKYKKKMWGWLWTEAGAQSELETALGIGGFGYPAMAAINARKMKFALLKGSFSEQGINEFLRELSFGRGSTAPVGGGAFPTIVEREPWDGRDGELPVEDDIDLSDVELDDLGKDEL
PDI turbidity: blocks human protein disulfide isomerase activity | PDI insulin aggregation turbidity, A650, 90 min | AID 588391 | inhibition, % at 10 µM | 350,000 compounds, 0.052% hits;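 active = mean inhibition across replicates of 30% or more, whatever share of single replicates reach that level; inconclusive = mean inhibition below 30% while every single replicate reaches 30%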
SIRT5 block: sirtuin-5 (human) deacylase inhibition; Q9NXA8; Purified SirT5, succinyl-peptide AMC, trypsin-coupled fluorescence; inhibition, % at 15 µM; 330,000 compounds, 1.1% hits; AID 652115; in the data active = inhibition above about 15%; inconclusive = no clear call, values can overlap the other calls
Target sequence (Q9NXA8 whole entry, looked up): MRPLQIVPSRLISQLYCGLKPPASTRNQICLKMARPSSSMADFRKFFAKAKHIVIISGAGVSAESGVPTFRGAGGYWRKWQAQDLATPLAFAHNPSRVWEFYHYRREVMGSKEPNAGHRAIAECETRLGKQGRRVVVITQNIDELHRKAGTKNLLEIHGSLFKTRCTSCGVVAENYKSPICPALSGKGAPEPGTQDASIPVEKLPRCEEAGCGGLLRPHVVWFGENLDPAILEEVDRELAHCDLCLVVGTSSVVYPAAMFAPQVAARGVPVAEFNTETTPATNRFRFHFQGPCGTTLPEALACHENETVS
DENV2 CPE: DENV2-induced cell death inhibition; 350,000 compounds, 1.7% hits; AID 651640; CPE inhibition, % at 9.99 µM; DENV2-infected cells, cytopathic effect rescue, plate reader; in the data active = CPE inhibition above about 20%, passing the limit was not always enough; inconclusive = no clear call, values can overlap the other calls; tested in BHK-21 cells
Each line names hits and unclear results; the compound was inactive in the other large screens; ! = not active in a repeat.

Cc1cc(C(=O)Nc2cccc3c2O[C@@H](CN(C)Cc2ccc(C(=O)O)cc2)[C@@H](C)CN([C@H](C)CO)C3=O)n(C)n1	DENV2 CPE 50 (no result: Rtt109 Vps75, PDI turbidity)
COc1ccc(S(=O)(=O)N(C)C[C@H]2OCCCC[C@@H](C)Oc3ccc(NS(C)(=O)=O)cc3C(=O)N([C@H](C)CO)C[C@@H]2C)cc1	none (no result: Rtt109 Vps75, PDI turbidity)
CCOC(=O)c1cc2c(N)c(C(=O)c3cc(C#N)c(SC)nc3C)sc2nc1C	Rtt109 Vps75 62 (no result: ERp5 inh, SIRT5 block, DENV2 CPE)
COc1ccccc1CN(C)C[C@H]1OCc2ccccc2-c2c(n(C)c3ccccc23)C(=O)N([C@H](C)CO)C[C@H]1C	DENV2 CPE 27 (no result: Rtt109 Vps75, PDI turbidity)
C[C@@H]1CN([C@H](C)CO)C(=O)Cc2cc(NC(=O)Nc3ccc(F)cc3)ccc2O[C@@H]1CN(C)C	none (no result: Rtt109 Vps75, PDI turbidity)
C[C@H]1CN([C@@H](C)CO)C(=O)Cc2cc(NC(=O)c3ccncc3)ccc2O[C@H]1CN(C)Cc1ccc(-c2ccccc2)cc1	none (no result: Rtt109 Vps75, PDI turbidity)
CO[C@@H]1CN(C)C(=O)c2cc(NC(C)=O)ccc2OC[C@H](C)N(Cc2nccs2)C[C@@H]1C	DENV2 CPE 59 (no result: Rtt109 Vps75, PDI turbidity)
CCOc1ccccc1NC(=O)COC(=O)CC(C)(C)CC1=NS(=O)(=O)c2ccccc2N1	SIRT5 block 18
Cc1ccccc1CNS(=O)(=O)c1ccc2c(c1)C(C)(C)C(=O)N2C	none
COc1ccc(S(=O)(=O)Nc2ccc3c(c2)C(=O)N([C@@H](C)CO)C[C@H](C)[C@@H](CN(C)S(=O)(=O)c2ccccc2)OCCCC[C@H](C)O3)cc1	none (no result: Rtt109 Vps75, PDI turbidity)
COc1ccc(S(=O)(=O)Nc2ccc3c(c2)C(=O)N([C@@H](C)CO)C[C@@H](C)[C@@H](CN(C)S(=O)(=O)c2cccs2)OCCCC[C@@H](C)O3)cc1	none (no result: Rtt109 Vps75, PDI turbidity)
O=C(c1cc(C2CC2)on1)N1CCCC(N2CCN(c3cccc(C(F)(F)F)c3)CC2)C1 (stereo not given)	DENV2 CPE 30
CN(C)CCCNC(=O)C[C@H]1CC[C@@H]2[C@@H](COc3ccc(NC(=O)c4cccc(F)c4)cc3C(=O)N2C)O1	DENV2 CPE 42 (no result: Rtt109 Vps75, PDI turbidity)
CCN1C(=NCCc2c[nH]c3ccccc23)N[C@@H](c2ccccc2)[C@H](C(=O)OC)[C@H]1C	DENV2 CPE 27 (no result: SIRT5 block)
CCCCC(=O)Nc1cc([N+](=O)[O-])ccc1F	none
CCOc1ccccc1C1C(C(=O)Nc2ccccc2OC)=C(C)Nc2nc(CCCO)nn21 (stereo not given)	DENV2 CPE 57
CCC(=O)N(C)C[C@@H]1Oc2ncc(-c3ccc(C#N)cc3)cc2C(=O)N([C@H](C)CO)C[C@H]1C	none (no result: Rtt109 Vps75, PDI turbidity)
C[C@@H]1CCCCO[C@H](CN(C)S(=O)(=O)c2ccccc2)[C@@H](C)CN([C@@H](C)CO)C(=O)c2cc(NC(=O)C3CCCCC3)ccc2O1	SIRT5 block 16 (no result: Rtt109 Vps75, PDI turbidity)
CN1c2ccc(Br)cc2[C@@H]2[C@@H](CCN2S(=O)(=O)c2cccc(F)c2)[C@H]1CO	none (no result: Rtt109 Vps75, PDI turbidity)
CCN(CC)C(=S)SSC(=S)N(CC)CC	Rtt109 Vps75 150
O=C(C[C@@H]1C=C[C@H](NC(=O)Nc2cc(F)ccc2F)[C@H](CO)O1)NCc1ccccn1	none (no result: Rtt109 Vps75, PDI turbidity)
COc1cccc(S(=O)(=O)N2C[C@@H](O)COC[C@@H]3O[C@H](CC(=O)N4CCCCC4)CC[C@H]32)c1	none (no result: Rtt109 Vps75, PDI turbidity)
COc1ccc(S(=O)(=O)N(C)C[C@@H]2OCCCC[C@H](C)Oc3ccc(NS(=O)(=O)c4ccccc4)cc3C(=O)N([C@H](C)CO)C[C@@H]2C)cc1	DENV2 CPE inconclusive (no result: Rtt109 Vps75, PDI turbidity)
O=C(Nc1ccc(O)c(-c2nc3ccccc3s2)c1)c1cc(=O)c2ccccc2o1	Rtt109 Vps75 56 (no result: ERp5 inh, SIRT5 block, DENV2 CPE)
C[C@@H]1CN([C@H](C)CO)C(=O)c2cc(NC(=O)Nc3ccc(C(F)(F)F)cc3)ccc2O[C@@H](C)CCCCO[C@@H]1CN(C)C(=O)Cc1ccccc1	DENV2 CPE 82 (no result: Rtt109 Vps75, PDI turbidity)
C[C@H]1CN([C@@H](C)CO)S(=O)(=O)c2ccc(/C=C/c3ccccc3)cc2O[C@H]1CN(C)C(=O)NC1CCCCC1	SIRT5 block 26! (no result: Rtt109 Vps75)
O=C(C[C@@H]1C=C[C@H](NC(=O)CN2CCOCC2)[C@H](CO)O1)NC1CCC1	none (no result: Rtt109 Vps75, PDI turbidity)
O=C(c1ccc2c(c1)OCO2)N1CC(=O)N2[C@H](C1)[C@H](c1ccc(C#CCC3CCCC3)cc1)[C@@H]2CO	SIRT5 block 23.7 (no result: Rtt109 Vps75, PDI turbidity)
O=C1Nc2cc(C(=O)NCCCN3CCCC3)ccc2S/C1=C\c1ccccc1	Rtt109 Vps75 73
O=C(NC(=S)N1CCN(c2ccccc2)CC1)c1c(F)cccc1F	DENV2 CPE 74.5
Cc1cc(C)c2nc(N3C(=O)C(O)=C(C(=O)c4ccco4)C3c3cccc(O)c3)sc2c1 (stereo not given)	SIRT5 block 16.6
O=C(Cc1ccncc1)NCC[C@@H]1CC[C@@H](NC(=O)C2CCC2)[C@H](CO)O1	none (no result: Rtt109 Vps75, PDI turbidity)
CO[C@@H]1CN(C)C(=O)c2cc(NC(=O)c3cnccn3)ccc2OC[C@H](C)N(CC2CC2)C[C@H]1C	none (no result: Rtt109 Vps75, ERp5 inh, PDI turbidity)
O=C(c1ccncc1)N1C[C@@H]2[C@H](c3ccccc31)[C@@H](CO)N2C(=O)Nc1ccccc1Cl	DENV2 CPE inconclusive (no result: Rtt109 Vps75, PDI turbidity)
O=C(Cc1ccccc1)N1C[C@@H]2[C@H](c3ccccc31)[C@@H](CO)N2C(=O)Cc1ccccc1	none (no result: Rtt109 Vps75, PDI turbidity)
COc1cccc(NC(=O)N2[C@@H]3CNC[C@H]2C3c2ccc(-c3ccccc3)cc2)c1 (stereo not given in full)	DENV2 CPE 99! (no result: Rtt109 Vps75, PDI turbidity)
COc1ccc(NC(=O)N(C)C[C@H]2OCCCC[C@@H](C)Oc3ccc(NC(=O)Cc4ccccc4)cc3C(=O)N([C@@H](C)CO)C[C@@H]2C)cc1	none (no result: Rtt109 Vps75, PDI turbidity)
CCCc1ccc2oc(C(=O)N(Cc3ccncc3)CC3CCCO3)c(C)c2c1 (stereo not given)	none
Cc1ccc(NC(=O)Cn2cccc2C2=NC(c3ccccc3)CO2)cc1C (stereo not given)	DENV2 CPE 103
CC(Oc1ccccc1)C(=O)Nc1nnc(C2CCCCC2)s1 (stereo not given)	SIRT5 block 22
NC(=O)C1CCN(C(=O)C2(NC(=O)Nc3cccc(F)c3)CCCCC2)CC1	DENV2 CPE 45
C[C@H](CO)N1C[C@H](C)[C@H](CN(C)Cc2ccccn2)Oc2ncc(C3=CCCC3)cc2C1=O	none (no result: Rtt109 Vps75, PDI turbidity)
Cc1ccc2nc(SC(C)C(=O)N3CC(C)OC(C)C3)[nH]c2c1 (stereo not given)	SIRT5 block 22
C[C@H](CO)N1C[C@H](C)[C@H](CN(C)C(=O)c2ccc(F)cc2)Oc2ncc(C#C[C@@H](C)O)cc2C1=O	none (no result: Rtt109 Vps75, PDI turbidity)
O=C(NC1CCCC1)C(C1CC1)n1c(C2CC2)nc2ccccc21 (stereo not given)	none (no result: Rtt109 Vps75, PDI turbidity)
Cc1cccc(S(=O)(=O)N2C[C@H]3[C@@H](c4ccccc42)[C@@H](CO)N3CC2CCCC2)c1	SIRT5 block 15 (no result: Rtt109 Vps75, PDI turbidity)
COc1ccc(C(=O)CC(=O)C(=O)Nc2cccc([N+](=O)[O-])c2C)cc1	DENV2 CPE 30
CN1CCN(C(=O)C[C@H]2CC[C@@H]3[C@H](COC[C@@H](O)CN3Cc3ccc4c(c3)OCO4)O2)CC1	none (no result: Rtt109 Vps75, PDI turbidity)
O=C1NC[C@H](Cc2ccc(O)cc2)N(CC2CCCCC2)C1=O	PDI turbidity 34.4
